Measurements as given in PubChem BioAssay (Tox21).
“And” between values parts separate entries of the source, which are not always exact repeats. Equal values may be shown once. Results filed as inconclusive are left out. The source made the active and inactive calls. The call rests on the fitted dose curve; in most records, active means well fitted curve in the direction sought with a large enough effect in the repeat runs; inconclusive means weak or mixed curves; inactive means no such curve, though single readings can be large; an effect the other way counts as inactive or inconclusive.

Tests used:
[1] = qHTS RealTime-Glo MT Cell Viability Assay in HEK293 cells - 16 hour (AID 1224872); further: top concentration of the series differs between compounds; nearly all actives have a fitted effect of over 50% in size
Procedure, shortened: (§1)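 Assay medium contained NanoLuc luciferase plus cell-permeant prosubstrate, added with HEK293 cells at 600 cells/well. After 5 h at 37 C/5% CO2 compounds were added; plates stayed at 37 C for 40 h with serial luminescence reads.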

[2] = qHTS RealTime-Glo MT Cell Viability Assay in HepG2 cells - 8 hour (AID 1224873); further: nearly all actives have a fitted effect of over 55% in size
Procedure, shortened: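 Real-time viability: cells seeded at 600 per well together with NanoLuc and cell-permeant prosubstrate, compounds added after 5 h incubation. Luminescence tracked at 0, 8, 16, 24, 32 and 40 h of exposure.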

[3] = qHTS RealTime-Glo MT Cell Viability Assay in HEK293 cells - 40 hour (AID 1224874); conditions: RealTime-Glo luminescence; max response: stronger effect = lower value; further: nearly all actives have a fitted effect of over 50% in size
Procedure, shortened: (§2)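 600 HEK293 cells per well, dispensed already mixed with RealTime-Glo MT reagents. Compound dosing came 5 h later. The same wells were read for luminescence at 0, 8, 16, 24, 32 and 40 h of exposure at 37 C.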

[4] = A CellTox Green Cytotoxicity Assay to monitor cytotoxicity in HEK293 cells - 24 hour (AID 1224875); further: series mostly up to about 77 µM; nearly all actives have a fitted effect of over 45% in size
Procedure, shortened: (§3)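 Dead-cell fluorescence measured kinetically: asymmetric cyanine dye, HEK293, 600 cells/well, 5 h settle, 23 nL cpd/DMSO, 37 C, reads 0–40 h every 8 h.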

[5] = qHTS RealTime-Glo MT Cell Viability Assay in HepG2 cells - 32 hour (AID 1224877); further: nearly all actives have a fitted effect of over 55% in size
Procedure, shortened: (§4)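 qHTS, HepG2, 600 cells/well, RealTime-Glo (NanoLuc + prosubstrate) added with cells; 5 h preincubation; DMSO compound addition; 37 C; luminescence at 0/8/16/24/32/40 h.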

[6] = A CellTox Green Cytotoxicity Assay to monitor cytotoxicity in HepG2 cells - 24 hour (AID 1224878); further: nearly all actives have a fitted effect of over 45% in size
Procedure, shortened: (§5)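 First, HepG2 cells (600/well) mixed with reagent were plated; second, after 5 h at 37 C they received compounds via pintool; third, fluorescence was measured at 0 h through 40 h at 8 h intervals.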

[7] = A CellTox Green Cytotoxicity Assay to monitor cytotoxicity in HepG2 cells - 40 hour (AID 1224879); further: nearly all actives have a fitted effect of over 40% in size; further: potency means the concentration at half of the fitted maximal effect
Procedure, shortened: as §5

[8] = qHTS RealTime-Glo MT Cell Viability Assay in HEK293 cells - 0 hour (AID 1224880); further: top concentration of the series differs between compounds; nearly all actives have a fitted effect of over 45% in size
Procedure, shortened: as §2

[9] = A CellTox Green Cytotoxicity Assay to monitor cytotoxicity in HEK293 cells - 32 hour (AID 1224881); further: nearly all actives have a fitted effect of over 40% in size
Procedure, shortened: as §3

[10] = A CellTox Green Cytotoxicity Assay to monitor cytotoxicity in HepG2 cells - 0 hour (AID 1224882); further: nearly all actives have a fitted effect of over 35% in size
Procedure, shortened: as §5

[11] = A CellTox Green Cytotoxicity Assay to monitor cytotoxicity in HepG2 cells - 32 hour (AID 1224883); further: nearly all actives have a fitted effect of over 50% in size; further: potency means the concentration at half of the fitted maximal effect
Procedure, shortened: as §5

[12] = A CellTox Green Cytotoxicity Assay to monitor cytotoxicity in HEK293 cells - 8 hour (AID 1224884); further: nearly all actives have a fitted effect of over 35% in size
Procedure, shortened: as §3

[13] = qHTS RealTime-Glo MT Cell Viability Assay in HepG2 cells - 16 hour (AID 1224885); further: nearly all actives have a fitted effect of over 50% in size
Procedure, shortened: as §4

[14] = qHTS RealTime-Glo MT Cell Viability Assay in HEK293 cells - 24 hour (AID 1224886)
Procedure, shortened: as §1

[15] = qHTS RealTime-Glo MT Cell Viability Assay in HEK293 cells - 8 hour (AID 1224887)
Procedure, shortened: as §2

[16] = A CellTox Green Cytotoxicity Assay to monitor cytotoxicity in HEK293 cells - 16 hour (AID 1224888); further: nearly all actives have a fitted effect of over 35% in size
Procedure, shortened: as §3

[17] = qHTS RealTime-Glo MT Cell Viability Assay in HepG2 cells - 0 hour (AID 1224889); further: nearly all actives have a fitted effect of over 50% in size
Procedure, shortened: as §4

[18] = A CellTox Green Cytotoxicity Assay to monitor cytotoxicity in HepG2 cells - 8 hour (AID 1224890); further: nearly all actives have a fitted effect of over 45% in size
Procedure, shortened: as §5

[19] = qHTS assay to identify small molecule antagonists of the estrogen receptor alpha (ER-alpha) signaling pathway using the BG1 cell line in the presence of 0.1 nM 17-beta-estradiol - cell viability counter screen (AID 1259241); further: nearly all actives have a fitted effect of over 40% in size; further: potency means the concentration at half of the fitted maximal effect
Procedure, shortened: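 VM7Luc4E2, 4,000 cells/well, phenol red-free medium + 10% charcoal-stripped FBS; 24 hr plating; cpd + 0.1 nM E2 final, 22 hr 37C/5% CO2; CellTiter-Fluor 30 min, fluorescence.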

[20] = A CellTox Green Cytotoxicity Assay to monitor cytotoxicity in HepG2 cells - 16 hour (AID 1224876); further: nearly all actives have a fitted effect of over 45% in size
Procedure, shortened: as §5
On the % scale 0 is the no-effect control and ±100 the full control effect.

OC[C@H]1O[C@H](O[C@]2(CCl)O[C@H](CCl)[C@@H](O)[C@@H]2O)[C@H](O)[C@@H](O)[C@H]1Cl
inactive: Potency [1] | Potency [2] | max response [3] -6.96% and 4.96% and 1.17% | Potency [4] | Potency [5] | Potency [6] | Potency [7] | Potency [8] | Potency [9] | Potency [10] | Potency [11] | Potency [12] | Potency [13] | Potency [14] | Potency [15] | Potency [16] | Potency [17] | Potency [18] | Potency [19]

CS(=O)(=O)OCCCCOS(C)(=O)=O
inactive: Potency [1] | Potency [2] | max response [3] 2.47% and 13.2% and 7.82% | Potency [4] | Potency [5] | Potency [6] | Potency [7] | Potency [8] | Potency [9] | Potency [10] | Potency [12] | Potency [13] | Potency [14] | Potency [15] | Potency [16] | Potency [17] | Potency [18] | Potency [19]

Cc1ccc(S(=O)(=O)O)cc1
inactive: Potency [1] | Potency [2] | max response [3] 2.66% and 6.16% and 6.13% | Potency [4] | Potency [5] | Potency [6] | Potency [7] | Potency [8] | Potency [9] | Potency [10] | Potency [11] | Potency [12] | Potency [13] | Potency [14] | Potency [15] | Potency [16] | Potency [18] | Potency [19]

NC(=O)n1c(O)c(C(=O)c2cccs2)c2cc(Cl)ccc21
active: Potency [19] 16.8 µM
inactive: Potency [1] | Potency [2] | max response [3] 3.23% | Potency [4] | Potency [20] | Potency [5] | Potency [6] | Potency [7] | Potency [9] | Potency [10] | Potency [12] | Potency [13] | Potency [14] | Potency [15] | Potency [16] | Potency [18]

Nc1ccc(S(N)(=O)=O)cc1
inactive: Potency [1] | Potency [2] | max response [3] 9.21% and 0.884% and 1.65% | Potency [4] | Potency [5] | Potency [6] | Potency [7] | Potency [8] | Potency [9] | Potency [10] | Potency [12] | Potency [13] | Potency [14] | Potency [15] | Potency [16] | Potency [17] | Potency [18] | Potency [19]

O=C(O)CC(O)C(=O)O (configuration not stated)
inactive: Potency [1] | Potency [2] | max response [3] -23.9% and -4.53% and 7.17% | Potency [4] | Potency [5] | Potency [6] | Potency [7] | Potency [8] | Potency [9] | Potency [10] | Potency [11] | Potency [12] | Potency [13] | Potency [14] | Potency [15] | Potency [16] | Potency [18] | Potency [19]

CCCCCCCC(=O)OCC(COC(=O)CCCCCCC)OC(=O)CCCCCCC
inactive: Potency [1] | Potency [2] | max response [3] 4.45% and -0.248% and 1.22% | Potency [4] | Potency [5] | Potency [6] | Potency [7] | Potency [8] | Potency [9] | Potency [10] | Potency [11] | Potency [12] | Potency [13] | Potency [14] | Potency [15] | Potency [16] | Potency [17] | Potency [18] | Potency [19]

CNNCc1ccc(C(=O)NC(C)C)cc1
inactive: Potency [1] | Potency [2] | max response [3] 2.93% and 2.31% and 7.98% | Potency [4] | Potency [5] | Potency [6] | Potency [8] | Potency [9] | Potency [10] | Potency [12] | Potency [13] | Potency [14] | Potency [15] | Potency [16] | Potency [18] | Potency [19]
active: Potency [7] 24.5 µM and 15.5 µM and 23.9 µM | Potency [11] 24.5 µM and 19.5 µM

Cc1cc(C)nc(NS(=O)(=O)c2ccc(N)cc2)n1
inactive: Potency [1] | Potency [2] | max response [3] -37.4% and -3.88% and 7.67% | Potency [4] | Potency [5] | Potency [6] | Potency [7] | Potency [8] | Potency [9] | Potency [10] | Potency [11] | Potency [12] | Potency [13] | Potency [14] | Potency [15] | Potency [16] | Potency [18] | Potency [19]

Cc1cn([C@H]2C=C[C@@H](CO)O2)c(=O)[nH]c1=O
inactive: Potency [1] | Potency [2] | max response [3] 3.84% and 0.681% | Potency [4] | Potency [5] | Potency [6] | Potency [7] | Potency [8] | Potency [9] | Potency [10] | Potency [11] | Potency [12] | Potency [13] | Potency [14] | Potency [15] | Potency [16] | Potency [17] | Potency [18] | Potency [19]
